Experimental data from PubChem BioAssay (Tox21).
Results filed as inconclusive are left out. Values without a mark were called inactive. The call rests on the fitted dose curve; in most records, active means well fitted cell-killing curve with a large enough effect in the repeat runs; inconclusive means weak or mixed curves, or effect the other way; inactive means no such curve, though single readings can be large or run the other way.

assay: qHTS assay to identify small molecule antagonists of the retinoid-related orphan receptor gamma (ROR-gamma) signaling pathway - cell viability counter screen (AID 1159520); conditions: Tet-on RORgamma CHO cells viability, ATP luminescence, 16 h; series mostly up to 92.4 µM; activity, negative = cytotoxicity: at the top concentration; further: nearly all actives have a fitted effect of over 50% in size
Description: U.S. Tox21 Program National Center for Advancing Translational Sciences [NCATS] NIH Chemical Genomics Center [NCGC] U.S. Environmental Protection Agency [EPA] National Institutes of Environmental Health Sciences [NIEHS] National Toxicology Program [NTP] U.S. Food and Drug Administration [FDA] Tox21 Assay Overview: Nuclear steroid hormone receptors are involved in many biological processes including inflammatory responses, cell proliferation, and apoptosis. Environmental factors or compounds disrupting these nuclear receptor pathways and gene expression may promote susceptibility to immunotoxicants and autoimmune diseases. One important group of these expression factors are the retinoid-related orphan receptors. To assess compounds that may interfere with the retinoid-related orphan receptor gamma (ROR-gamma) transcription factor, a cell-based luciferase assay was used. The CHO cell-based assay utilizes a TET-inducible ROR expression factor and ROR response element-LUC reporter gene. Reporter gene activity was induced using Doxycycline Hyclate and measured after 16 hr incubation. Tet-on ROR gamma CHO cells were used to screen against the Tox21 10K compound library for cytotoxicity by measuring the viability of the cells based on the quantitation of the ATP.
Tox21 Assay Protocol Summary: Tet-on ROR gamma CHO cells were dispensed at 1,000 cells in 4 uL of culture medium per well into white wall/solid bottom 1536-well plates using a Multidrop Combi (Thermo Scientific, Waltham, MA) dispenser. Following incubation at 37 C and 5% CO2 for 4 hr, 23 nL of compounds dissolved in DMSO, positive controls or DMSO only were transferred by a Pintool station (Kalypsys, San Diego, CA) and after 2 hr incubation at 37 C, one ul of 1 uM (final concentration) of Doxycycline Hyclate was added to all the wells by using a Flying Reagent Dispenser (FRD) (Aurora Discovery, San Diego, CA). After 16 hr incubation at 37 C and 5% CO2, 5 uL of CellTiter-Glo reagent (Promega Corporation, Madison, WI) was added to each assay plate using FRD. After 30 min incubation at room temperature, luminescence was quantified on a ViewLux plate reader (Perkin Elmer, Waltham, MA).
On the % scale 0 is the no-effect control and ±100 the full control effect.

| Compound | activity, negative = cytotoxicity |
| --- | --- |
| CC(C)(Cc1c[nH]c2ccccc12)NCC(O)COc1ccccc1C#N (stereo not given) | -5.46% [at 42.5 µM] |
| C1CCN(CN2CCCCC2)CC1 | 8.84% |
| CCc1cnc(C(=O)O)c(C(=O)O)c1 | -0.776% |
| O=C(c1ccco1)N1CCNCC1 | 3.27% [at 42.5 µM] |
| CCN(CC)CC(=O)OCC(=O)[C@@]1(O)CC[C@H]2[C@@H]3CCC4=CC(=O)CC[C@]4(C)[C@H]3[C@@H](O)C[C@@]21C | 2.96% [at 42.5 µM] |
| CCCCCCOC(=O)c1ccccc1 | -10.6% |
| O=C(OCCCCCOC(=O)c1ccccc1)c1ccccc1 | 3.8% |
| O=C(O)CCc1nc2ccccc2[nH]1 | 0.619% [at 42.5 µM] |
| CC1(C)CC(O)CC(C)(C)N1[O] | 4.4% |
| O=C(Cl)c1ccc(F)c(Cl)c1 | -4.08% |
| O=[N+]([O-])c1ccccc1CCO | 4.87% |
| O=C1CCCN1CCO | -9.89% |
| O=C(O)c1cccnc1Nc1cccc(C(F)(F)F)c1 | -1.59% [at 42.5 µM] |
| NC(=O)c1cc[n+](CC2=C(C(=O)[O-])N3C(=O)[C@@H](NC(=O)Cc4cccs4)[C@H]3SC2)cc1 | 2.32% [at 42.5 µM] |
| c1ccc(-c2ccc(-c3ccccc3)cc2)cc1 | 4.58% [at 19 µM] |
| CCCCCC1CCC(=O)O1 (stereo not given) | 5.79% |
| CC(C)CCCCCOC(=O)CS | 5.51% |
| CCCCOc1ccc(N)cc1 | -1.24% |
| O=C(O)c1ccc2cc(O)ccc2c1 | -4.55% |
| CCCC1CCOC(C)S1 (stereo not given) | 4.71% |

| Compound | activity, negative = cytotoxicity |
| --- | --- |
| CC(=O)c1cccnc1 | -13% |
| CCCOC(C)=O | 1.49% |
| O=C(O)COCC(=O)O | 1.3% |
| C(/C=C/C=C/Nc1ccccc1)=Nc1ccccc1 | -5.58% |
| Cc1cc(SC2=C(O)C[C@@](CCc3ccc(N)cc3)(C(C)C)OC2=O)c(C(C)(C)C)cc1CO | 3.31% |
| COC=O | -1.04% [at 8.39 µM] |
| CC(C)=CCC[C@H](C)CCO | -2.55% |
| CCC(=O)O[C@@H]1C[C@H]2CC[C@]1(C)C2(C)C | 1.31% |
| COc1cc(CNC(=O)CCCC/C=C/C(C)C)ccc1O | 4.88% |
| C/C(=C\C(C)CC(C)CC(C)C)C1CC(=O)OC1=O (stereo not given) | -15.4% |
| O=C(O)c1cc(C(=O)O)c(C(=O)O)cc1C(=O)O | -1.95% |
| CCOCCn1c(N2CCCN(C)CC2)nc2ccccc21 | -1.04% [at 42.5 µM] |
| CCCCCCCCCCCCN1CCOCC1 | 1.13% |
| CC(C)NC(=O)c1ccccc1N | -16.2% |
| C[C@]12CCC(=O)C=C1[C@@H]1C[C@@H]1[C@H]1[C@@H]3[C@@H]4C[C@@H]4[C@@]4(CCC(=O)O4)[C@@]3(C)CC[C@@H]12 | -12.2% [at 42.5 µM] |
| CC(=O)S[C@H](C(=O)N[C@H]1Cc2ccccc2[C@H]2CCC[C@@H](C(=O)O)N2C1=O)C(C)C | 1.28% |
| Cc1ccc(S(=O)(=O)NC(=O)NC2CCCC2)cc1 | 2.65% [at 42.5 µM] |
| C=Cc1ccc(C=C)cc1 | 1.46% |
| CCn1nc(Cc2ccccc2)cc1C1CCN(C[C@H]2C[C@H](N(C)[C@@H](C(=O)O)C(C)C)C[C@@H]2c2cccc(F)c2)CC1 | 4.52% |
| COC(=O)Cc1cccc2ccccc12 | 5.55% |
